Among the test systems are NCI-H23 lung; NCI-H226 lung; NCI-H322M lung; HOP-62 NSCLC; NCI-H460 lung; HOP-92 NSCLC; NCI-H522 lung; A549/ATCC NSCLC; 786-0 renal; COLO 205 colon; DU-145 prostate; K-562 leukemia; MALME-3M melanoma; MDA-MB-231 breast; RXF 393 renal; SF-268 CNS; SF-295 CNS; SF-539 CNS; UACC-257 melanoma; M14 melanoma.
Common to all, as to experiment: NCI-60 one-dose screen, 48 h (100 = growth as untreated, 0 = no growth, -100 = all killed)
Holding throughout (conditions): 10 µM unless noted

The panel holds about 83,000 compounds, 20% with a hit somewhere; the sample as a whole holds those more often.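 Results are percent growth after 48 hours of single-concentration exposure. 100 means growth as in untreated cells, lower positive values show inhibition; negative values down to -100 show cell death.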 A number with no mark means an inactive call. Activity calls are given as the source filed them. How the source made its calls: active means growth percent below 10; inactive means the rest.

Consider `O=C(CCCCCNC1=CC(=O)c2ccccc2C1=O)NCCC[Te]c1ccccc1`, for which the growth was -12.9% (active) with NCI-H23 lung; -54.6% (active) in the experiment on NCI-H226 lung; -8.86% (active) in the experiment with NCI-H322M lung; -51% (active) in the experiment on HOP-62 NSCLC; -45.3% (active) in the experiment on NCI-H460 lung; -32.4% (active) with HOP-92 NSCLC. For the same molecule, the growth in the experiment with NCI-H522 lung was -18.5% (active); in the experiment with A549/ATCC NSCLC, -45.4% (active); in the experiment on 786-0 renal it was -48.5% (active); in the experiment with COLO 205 colon, -57% (active); in the experiment on DU-145 prostate, -11.6% (active); in the experiment with K-562 leukemia it was 32.7%. The growth is -52.3% (active) in the experiment with MALME-3M melanoma; -39.8% (active) with MDA-MB-231 breast; 13.8% in the experiment on RXF 393 renal; -26.7% (active) with SF-268 CNS; -32.5% (active) with SF-295 CNS; -49.7% (active) in the experiment on SF-539 CNS. The growth is 2.91% (active) in the experiment with UACC-257 melanoma and -37.6% (active) with M14 melanoma.

On to `Fc1ccc(N2COOC3(OOC2)C2CC4CC(C2)CC3C4)cc1`, for which the growth was 69.4% in the experiment with NCI-H23 lung; 105% with NCI-H226 lung; 91.1% in the experiment on NCI-H322M lung; 83.6% in the experiment on HOP-62 NSCLC; 101% with NCI-H460 lung; 29% with HOP-92 NSCLC. For the same molecule, the growth in the experiment with NCI-H522 lung was 85.2%; in the experiment on A549/ATCC NSCLC, 90.2%; with 786-0 renal it was 12.6%; with COLO 205 colon it was 116%; in the experiment on DU-145 prostate, 90.8%; in the experiment on K-562 leukemia, 26.7%. The growth is 106% in the experiment with MALME-3M melanoma; 95.5% in the experiment with MDA-MB-231 breast; 115% in the experiment on RXF 393 renal; 91.5% in the experiment with SF-268 CNS; 87.5% with SF-295 CNS; 82.5% in the experiment with SF-539 CNS. Moreover, the growth in the experiment on UACC-257 melanoma was 89.6%; with M14 melanoma, 89.5%.

For the molecule `CNC12C3C4C1C1C2C3C41C(=O)N[C@H](C(=O)N(C)[C@H](C[C@@H](OC(C)=O)c1nc(C(=O)N[C@@H](Cc2ccccc2)C[C@H](C)C(=O)OC)cs1)C(C)C)C1CC1` (stereo not given in full), the growth was 7.82% (active) with NCI-H23 lung; 11.2% in the experiment with NCI-H226 lung; 48.5% with NCI-H322M lung; 22.1% with HOP-62 NSCLC; 14.8% in the experiment on NCI-H460 lung; -15.3% (active) in the experiment with HOP-92 NSCLC. Moreover, the growth in the experiment with NCI-H522 lung was -27.4% (active); with A549/ATCC NSCLC, 17.7%; in the experiment on 786-0 renal, 15.5%; in the experiment with COLO 205 colon, -46.5% (active); with DU-145 prostate, -1.19% (active); with K-562 leukemia, 0.86% (active). The growth was 34% in the experiment on MALME-3M melanoma; 0.928% (active) in the experiment on MDA-MB-231 breast; 25.5% in the experiment on RXF 393 renal; 14.4% with SF-268 CNS; 7.26% (active) in the experiment on SF-295 CNS; -1.2% (active) in the experiment with SF-539 CNS. Further, the values for the growth in the experiment with UACC-257 melanoma and in the experiment with M14 melanoma were 41.1% and 4.03% (active), respectively.

Take `Cc1c(O)c(CN(CCCl)CCCl)cc(CN(CCCl)CCCl)c1O`: the growth is 102% in the experiment with NCI-H23 lung; 95.6% in the experiment on NCI-H226 lung; 94.8% in the experiment with NCI-H322M lung; 102% in the experiment on HOP-62 NSCLC; 31.4% with NCI-H460 lung; 47.3% with HOP-92 NSCLC. Further, the growth was 79.4% with NCI-H522 lung; 67.8% in the experiment on A549/ATCC NSCLC; 99.6% in the experiment on 786-0 renal; 78.1% with COLO 205 colon; 107% with DU-145 prostate; 103% in the experiment on K-562 leukemia. In addition, the growth with MALME-3M melanoma is 93.1%; in the experiment on MDA-MB-231 breast it was 93.5%; with RXF 393 renal it was 97.6%; in the experiment on SF-268 CNS, 88.4%; in the experiment on SF-295 CNS it was 93.9%; in the experiment with SF-539 CNS, 82.5%. The growth is 92.8% in the experiment on UACC-257 melanoma and 92.4% with M14 melanoma.

Regarding `CC(=O)O[C@H](C[C@H](C(C)C)N(C)C(=O)[C@@H](NC(=O)[C@H]1CCCCN1C)C(C)C)c1nc(C(=O)N[C@@H](Cc2ccccc2)C[C@H](C)C(=O)O)c(C)s1`, the growth is 35.9% in the experiment on NCI-H23 lung; 52.6% in the experiment with NCI-H226 lung; 52.8% in the experiment with NCI-H322M lung; 32.1% with HOP-62 NSCLC; 7.72% (active) in the experiment with NCI-H460 lung; 25.6% in the experiment on HOP-92 NSCLC. The growth in the experiment on NCI-H522 lung was -4.18% (active); with A549/ATCC NSCLC it was 11.9%; in the experiment with 786-0 renal it was 26.1%; in the experiment on COLO 205 colon, -62.6% (active); in the experiment on DU-145 prostate it was 21.8%; with K-562 leukemia it was 14%. The growth was 58.5% in the experiment on MALME-3M melanoma; 23.5% in the experiment on MDA-MB-231 breast; 53.9% in the experiment on RXF 393 renal; 29.7% in the experiment with SF-268 CNS; 15.9% in the experiment with SF-295 CNS; 4.22% (active) with SF-539 CNS. The figures for the growth in the experiment with UACC-257 melanoma and in the experiment on M14 melanoma were 46.3% and 6.5% (active), respectively.

Take `CNC(=O)Oc1ccc2c(c1)OCO2`: the growth in the experiment on NCI-H23 lung was 103%; in the experiment with NCI-H226 lung, 103%; with NCI-H322M lung it was 107%; with HOP-62 NSCLC it was 102%; with NCI-H460 lung, 106%; in the experiment on HOP-92 NSCLC it was 108%. Also, the growth in the experiment with NCI-H522 lung was 103%; in the experiment on A549/ATCC NSCLC it was 100%; in the experiment on 786-0 renal it was 107%; in the experiment on COLO 205 colon, 103%; in the experiment on DU-145 prostate, 108%; with K-562 leukemia, 90.1%. In addition, the growth in the experiment on MALME-3M melanoma is 104%; in the experiment with MDA-MB-231 breast it was 101%; with RXF 393 renal, 113%; in the experiment on SF-268 CNS, 102%; in the experiment on SF-295 CNS, 101%; in the experiment with SF-539 CNS it was 102%. The growth with UACC-257 melanoma was 102%; in the experiment on M14 melanoma it was 107%.

`Cn1cc(C=O)c2nccnc21`: the growth with NCI-H23 lung is 94.9%; in the experiment on NCI-H226 lung, 120%; with NCI-H322M lung, 123%; in the experiment on HOP-62 NSCLC, 113%; in the experiment on NCI-H460 lung it was 104%; in the experiment on HOP-92 NSCLC, 82%. Further, the growth in the experiment on NCI-H522 lung was 78.2%; in the experiment with A549/ATCC NSCLC it was 96.8%; in the experiment on 786-0 renal, 119%; in the experiment with COLO 205 colon, 109%; with DU-145 prostate, 118%; in the experiment on K-562 leukemia, 101%. Further, the growth in the experiment on MALME-3M melanoma was 106%; with MDA-MB-231 breast, 111%; in the experiment on RXF 393 renal it was 112%; in the experiment with SF-268 CNS it was 123%; in the experiment on SF-295 CNS, 101%; with SF-539 CNS it was 108%. Further, the results for the growth in the experiment with UACC-257 melanoma and in the experiment with M14 melanoma were 102% and 120%, respectively.

As to `COc1ccc2nc(NC(=O)COc3cc(/C=C\c4cc(OC)c(OC)c(OC)c4)ccc3OC)sc2c1`, the growth was 32.1% in the experiment on NCI-H23 lung; 40.1% with NCI-H226 lung; 25.3% in the experiment with NCI-H322M lung; 45% in the experiment with HOP-62 NSCLC; 4.25% (active) in the experiment on NCI-H460 lung; 50.9% in the experiment with HOP-92 NSCLC. The growth is -19.7% (active) with NCI-H522 lung; 25.7% in the experiment with A549/ATCC NSCLC; 61% with 786-0 renal; 26% in the experiment on COLO 205 colon; 0.406% (active) with DU-145 prostate; 15.6% with K-562 leukemia. Besides, the growth in the experiment with MALME-3M melanoma was 14.1%; in the experiment with MDA-MB-231 breast it was 22.7%; with RXF 393 renal it was -19.9% (active); in the experiment with SF-268 CNS it was 42.3%; with SF-295 CNS, -2.09% (active); with SF-539 CNS, -7.12% (active). Besides, the results for the growth with UACC-257 melanoma and in the experiment with M14 melanoma were 59.5% and 22.9%, respectively.

These data come from PubChem BioAssay (NCI).
